Screening data from PubChem.
Sampled rows, rich in hits. Any-hit rate of the full collection: about 9.2%.
NPC1 prom act: activates the NPC1 promoter | Huh7 NPC1 promoter luciferase reporter, 24 h | Potency, µM (doses to about 9.22 µM), inactives show at the top dose activation, usual class: activators | 320,000 compounds, 2.4% hits | AID 485313; also: % of control where 0% means no effect; nearly all actives have a fitted effect of over 60% in size
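Luciferase expression driven by the NPC1 promoter was measured in stably transfected Huh7 cells after a 24 h compound incubation, using a luciferase reagent and a luminescence read.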
Rab9 promoter act: activators of Rab9 promoter; AID 485297; Huh7 Rab9 promoter-luciferase reporter, luminescence, 24 h; Potency, µM (doses to about 9.22 µM), without a hit: at the highest dose activation, negative = inhibition, hits mostly activators; 320,000 compounds, 2.8% hits; also: % of control where 0% means no effect; nearly all actives have a fitted effect of over 60% in size
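Quantitative HTS format; Huh7 Rab9-luciferase reporter cells (1500/well) receive compound 2 h post-plating, incubate 24 h at 37 °C, then get luciferase reagent for 10 min before luminescence reading.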
ELG1 genotox: inducers of genotoxicity in HEK293T ELG1-luciferase cells | HEK293T ELG1-luciferase reporter, luminescence, 16 h | Potency, µM (highest dose often 46 µM), for the others: top-dose activity change, positive = activation, most hits filed as activators | 330,000 compounds, 1.3% hits; also: % of control where 0% means no effect; nearly all actives have a fitted effect of over 60% in size
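Luminescence read-out: rising ELG1-luciferase signal, reflecting elevated ELG1 protein under genetic stress, flags genotoxic compounds. Cells were treated for 16 hr at 37 °C before ONE-Glo detection.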
FLuc counter: firefly luciferase modulation, counter-screen for miR-21 project. AID 588342. purified FLuc, Km substrates, luminescence inhibition. P08659. Potency, µM (titrated, usually from 57.5 µM), inactives show at the top dose activity change, negative = inhibition, most hits filed as inhibitors. 360,000 compounds, 6.9% hits;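 also: plate controls were vehicle for no effect and reference inhibitor for full effect; nearly all actives have a fitted effect of over 55% in size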
Target sequence (P08659 whole entry, looked up): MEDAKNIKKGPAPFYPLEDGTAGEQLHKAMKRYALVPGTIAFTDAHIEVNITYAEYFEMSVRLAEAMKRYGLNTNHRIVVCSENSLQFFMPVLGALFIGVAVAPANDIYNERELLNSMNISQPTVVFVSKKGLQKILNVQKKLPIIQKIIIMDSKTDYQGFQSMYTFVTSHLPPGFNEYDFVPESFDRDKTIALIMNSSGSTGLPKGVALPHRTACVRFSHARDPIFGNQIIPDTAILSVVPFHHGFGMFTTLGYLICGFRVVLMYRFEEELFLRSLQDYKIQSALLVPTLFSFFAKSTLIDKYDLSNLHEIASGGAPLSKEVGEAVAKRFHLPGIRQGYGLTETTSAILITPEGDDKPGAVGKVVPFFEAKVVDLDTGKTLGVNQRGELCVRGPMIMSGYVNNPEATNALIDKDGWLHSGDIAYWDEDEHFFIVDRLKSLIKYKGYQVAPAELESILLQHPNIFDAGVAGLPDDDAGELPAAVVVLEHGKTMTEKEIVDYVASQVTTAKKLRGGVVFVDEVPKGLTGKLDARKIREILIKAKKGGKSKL
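Biochemical qHTS of compounds, final roughly 60 µM downward over six points, against 10 nM purified firefly luciferase using Km concentrations of substrates (10 uM D-luciferin, 10 uM ATP) in Tris acetate pH 7.5 buffer; luminescence output.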
ELG1 DNA repair: inhibitors of ELG1-dependent DNA repair in HEK293T cells; HEK293T ELG1-luciferase reporter, luminescence, 16 h; DNA damage induced by 5-fluorouridine; Potency, µM (series often up to 46.1 µM), without a hit: at the highest dose activity change, negative = inhibition, actives largely listed as inhibitors; 330,000 compounds, 2.3% hits; AID 504467; also: % is scaled to controls: 0 for no effect and ±100 for the full control effect; nearly all actives have a fitted effect of over 55% in size
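Luminescence from the luciferase reporter, measured 30 min after ONE-Glo reagent at room temperature, was the read-out. Beforehand, 2,000 cells per well were exposed for 16 hr at 37 °C to 5-fluorouridine together with compound or vehicle.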
SMN2 splice enh: enhancers of SMN2 splice variant expression; HEK293 SMN2-luciferase splicing reporter, luminescence, 30-36 h; Potency, µM (highest dose often 46.1 µM), inactives show at the top dose activity change, positive = activation, actives largely listed as activators; 210,000 compounds, 2.8% hits; also: % of control where 0% means no effect; nearly all actives have a fitted effect of over 55% in size
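qHTS luciferase splicing reporter: luminescence rises when SMN2 exon 7 is included in transfected HEK293 cells. Compound exposure lasted 30-36 h at 37C, with 4.5 mM final sodium butyrate as control, followed by a ONE-Glo read.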
Starred values were filed as active, the others as inactive; ? = inconclusive; / = no result given; [ ] = another dose, or the depositor's remark. Calls follow the shape of the dose curve; as a rule, active = well fitted curve in the direction sought with a large enough effect; inconclusive = small, poorly fitted or top-dose-only effect, or another doubt; inactive = no such curve, though single readings can be large; an effect the other way counts as inactive or inconclusive. Potency is read from the fitted curve at half-maximal effect.

SMILES	NPC1 prom act	Rab9 promoter act	ELG1 genotox	FLuc counter	ELG1 DNA repair	SMN2 splice enh
O=C(N/N=C\c1coc2ccccc2c1=O)c1ccco1	-6.4%	-2.1%	-8.5%	-27.5%	-3.0%	/
CC1CC(C)(C)NC(=S)N1CCCC(=O)Nc1ccc(F)cc1 (configuration not stated)	-0.7%	-3.1%	-0.4%	-1.1%	-1.4%	-8.0%
COc1ccc(Nc2nn(-c3ccc(OC(F)(F)F)cc3)nc2C(C)=O)cc1	/	/	/	-0.4%	/	-8.2%
COc1ccc(-n2nc3cc(C)c(NC(C)=O)cc3n2)cc1	0.316µM*	0.316µM*	?	0.601µM*	?	1.58µM*
O=C(Nc1ccc(N2CCOCC2)c(Cl)c1)c1cccc(F)c1	1.12µM*	1.58µM*	2.31µM*	4.26µM*	?	10µM*
Cc1cc(C)c(NC(=O)CN2c3ccccc3S(=O)(=O)c3ccccc32)c(C)c1	/	/	/	-1.1%	/	/
C/C(=C\c1ccc(N)cc1)c1nc2ccccc2[nH]1	2.51µM*	2.24µM*	?	3.01µM*	?	/
O=C(c1ccc(Nc2nc3ccccc3n3nnnc23)cc1)N1CCN(c2ccc(F)cc2)CC1	/	/	/	-1.3%	/	-3.9%
CCc1ccc(OC(=O)/C=C/c2ccco2)cc1	16.3%	12.1%	4.3%	0.849µM*	?	/
COc1cc(NC(=O)c2cnc(N)s2)cc(C(=O)Nc2cccc(C(F)(F)F)c2)c1	12.6%	11.0%	-2.5%	12µM*	0.0%	/
C/C(N)=C(/C#N)C(=O)CSc1nnc(Nc2cccc(C)c2)s1	?	?	?	5.36µM*	?	15.8µM*
CCn1c(=O)n(CC)c2cc(S(=O)(=O)Nc3ccccc3C)c(C)cc21	-2.6%	-0.1%	?	-0.5%	?	7.94µM*
COc1ccc(/C=N/NC(=O)C2(C)NC(C)(C)Cc3ccccc32)cc1 (configuration not stated)	-5.9%	-2.4%	-0.6%	-2.2%	5.6%	10.0%
Cc1ccc(NC2CCCN(C(=O)c3ccc(F)cc3)C2)cc1C (configuration not stated)	1.5%	2.7%	-1.2%	4.6%	2.4%	/
CC(C)c1ccc(C(=O)CSc2ncn[nH]2)cc1	?	?	?	9.53µM*	?	28.5%
O=C(c1ccco1)N1CCN(c2ncnc3sc4c(c23)CCC4)CC1	3.0%	0.2%	-22.6%	-10.4%	14.6µM*	-14.9%
O=C(O)c1ccc(N/N=C/c2cccc3cccnc23)cc1	0.316µM*	0.282µM*	?	0.757µM*	?	/
CC(C)[C@@H](C(=O)N[C@@H](C(=O)O)c1ccccc1)N1C(=O)N2CCc3c([nH]c4ccccc34)[C@@]2(C)C1=O	1.5%	-1.7%	0.5%	0.8%	2.3%	/
COc1ccc(OCC(=O)Nc2ccc(C(=O)OCc3cc(=O)n4nc(C)sc4n3)cc2)cc1	/	/	/	-0.8%	/	/
O=C(CC(Nc1ccccc1)C(=O)O)c1ccccc1 (configuration not stated)	3.16µM*	2.82µM*	?	0.849µM*	?	12.6µM*
O=C1c2ccccc2C(=O)N1CCCCN(C(=O)c1cc([N+](=O)[O-])cc([N+](=O)[O-])c1)c1ccc(Cl)cc1	-2.7%	-2.5%	-5.0%	1.5%	-24.0%	-20.4%
CCCCCCc1c(C)c2ccc(OCC(=O)N3CCC[C@H]3C(=O)O)c(C)c2oc1=O	-0.3%	-9.8%	1.0%	16.9µM*	-26.8%	/
CCOC(=O)C1(Cc2ccccc2Cl)CCN(Cc2csc(C(C)=O)c2)CC1	-1.4%	-2.3%	-6.7%	-1.8%	-9.5%	/
CC(Sc1nnc(-c2ccco2)o1)C(=O)NCCC1=CCCCC1 (configuration not stated)	1.2%	-4.6%	-0.7%	1.5%	5.1%	6.5%
COc1ccc(-c2nc3ccccc3c(C(=O)Nc3ccc(S(=O)(=O)Nc4cc(C)on4)cc3)c2C)cc1	-2.5%	1.4%	-7.9%	?	13µM*	-39.0%
SMILES	NPC1 prom act	Rab9 promoter act	ELG1 genotox	FLuc counter	ELG1 DNA repair	SMN2 splice enh
O=C(CSc1nnc(-c2ccncc2)o1)Nc1cc(F)ccc1F	2.82µM*	2.82µM*	?	-21.5%	?	/
CN(CCC#N)C(=O)COC(=O)c1cc(Cl)cc(Cl)c1N	-3.8%	-1.3%	-2.0%	2.7%	-1.0%	9.7%
COCC(=O)N1CCC(Oc2ccc(C(=O)NC3Cc4ccccc4C3)cc2)CC1	-1.5%	-5.2%	-2.3%	-2.7%	0.0%	/
CCOC(=O)c1sc2nc(CSc3ccccc3)nc(N3CCCN(C)CC3)c2c1C	-4.3%	-39.5%	-15.4%	-2.6%	?	-7.1%
COc1cc(C(=O)N/N=C(\C)c2ccccn2)cc(OC)c1OC	-3.0%	4.1%	6.0%	6.7%	3.3%	/
O=C(/C=C/c1ccc(Br)o1)Nc1nccs1	3.16µM*	2.82µM*	?	?	?	12.6µM*
CCOc1ccccc1CNC(=O)c1cn(-c2ccc(OC)cc2)c(=O)c2ccccc12	/	/	/	9.53µM*	/	/
Clc1ccc2c(c1)[C@H]1OCC[C@H]1[C@@H](c1ccco1)N2	?	?	?	4.78µM*	?	22.4µM*
O=C(N/N=C/c1c[nH]c2ccccc12)c1ccccc1Cl	4.9%	-2.2%[1.84 µM]	-0.1%	?	?	/
c1nc(N2CCC3(CC2)OCCO3)c2c3c(sc2n1)CCCC3	-4.3%	-6.3%	-3.9%	1.5%	-21.9%	-1.7%
CCCN(CCC)CCCNC(=O)c1cn(-c2ccc(OC)cc2)c(=O)c2ccccc12	-3.2%	-0.7%	0.1%	2.2%	8.5%	/
C/C(=N\Nc1ccc(Cl)c(C(=O)O)c1)c1cccs1	?	?	5.5%	?	?	/
CCOc1ccc(OCc2ccc(C(=O)N3CCCC3)o2)cc1	?	5.2%	6.4%	?	11.6%	7.1%
CCOC(=O)c1[nH]c2ccc(F)cc2c1NC(=O)C(C)N1CCc2cc(OC)c(OC)cc2C1 (configuration not stated)	-4.2%	-1.3%	-25.4%	0.3%	4.11µM*	13.6%
Cc1cc(C)c2c(N)c(C(=O)NNC(=O)c3ccccc3)sc2n1	3.16µM*	3.55µM*	?	?	?	11.2µM*
CNC(=O)Cn1ncc2c(C)n(Cc3ccc(C)cc3)c(C)c2c1=O	-5.0%	3.7%	1.9%	-0.8%	4.1%	-20.5%
CC(C)c1ccc(CNc2ncccn2)cc1	?	?	?	13.5µM*	?	/
COc1ccc(C)c2sc(N(CCCN(C)C)C(=O)c3ccc4c(c3)OCCO4)nc12	-3.5%	2.8%	?	-11.0%	21.7%	/
Cc1cnc(NC(=O)CSc2nnc(-c3ccccc3)o2)s1	3.55µM*	2µM*	?	-8.5%	?	10µM*
Oc1cc(-n2cccn2)c(O)cc1-n1cccn1	-0.5%	-2.0%	?	16.9µM*	?	/
Cc1ccc(C(=O)O/N=C/c2c(Cl)n(C)c3ccccc23)cc1	-0.1%	-0.2%	-0.8%	2.69µM*	0.3%	?
COc1c(C)cccc1C(=O)Nc1ccc(N2CCOCC2)c(Cl)c1	1.58µM*	3.16µM*	8.2µM*	6.75µM*	?	11.2µM*
